# GPR151 ag: human GPR151 activation | Q8TDV0 | PathHunter beta-arrestin GPR151 cells, luminescence | activation, % at 11.2 µM | 1% of 650,000 active | AID 1508602; in the data active means activation above about 4.9%;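 further: 0% = median of compound wells and 100% = cells with positive control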
# Target sequence (Q8TDV0 whole entry, looked up): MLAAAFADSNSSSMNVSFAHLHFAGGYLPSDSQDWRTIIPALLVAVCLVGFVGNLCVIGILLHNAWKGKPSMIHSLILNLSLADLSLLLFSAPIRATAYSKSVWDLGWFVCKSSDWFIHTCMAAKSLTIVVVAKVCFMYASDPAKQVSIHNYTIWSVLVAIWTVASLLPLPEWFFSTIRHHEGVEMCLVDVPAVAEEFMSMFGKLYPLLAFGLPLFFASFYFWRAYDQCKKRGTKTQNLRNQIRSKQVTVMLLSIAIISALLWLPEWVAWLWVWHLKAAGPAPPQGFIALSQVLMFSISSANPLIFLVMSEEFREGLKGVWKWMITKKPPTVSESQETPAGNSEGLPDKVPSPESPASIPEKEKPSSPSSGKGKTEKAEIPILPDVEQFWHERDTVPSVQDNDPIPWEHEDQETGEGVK
# TEAD-YAP block: TEAD-YAP interaction inhibition | inhibition, % at 9.12 µM | AID 1259422 | 1.4% of 640,000 active | HEK-TIYL cells, TEAD-Gal4/YAP UAS-luciferase luminescence; in the data active means inhibition above about 32%;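 further: 0% = median of test compound wells and 100% = reference inhibitor wells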
# FBW7 activator: activators of human E3 ligase FBW7 | Q969H0 | AlphaScreen FBW7–phospho-cyclin E peptide binding, activator screen | normalized activity (activation), % at 26.1 µM | 0.13% of 650,000 active | AID 1259310; in the data active means normalized activity above about 1.9%;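 further: purified mutant Fbw7 with reduced substrate affinity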
# MITF inh: human MITF inhibition, primary screen | inhibition, % at 2.6 µM | AID 1259374 | 0.91% of 650,000 active | AlphaScreen MITF homodimerization, bead proximity signal; in the data active means inhibition above about 50%;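 further: 0% = vehicle wells with protein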
# GPR151 confirm: human GPR151 activation, confirmation screen. shares compounds with GPR151 ag. GPR151 PathHunter beta-arrestin cells, luminescence, 90 min; % of EA-reagent control over plate median. activation, % at 11.2 µM. 6,700 tested, under 10 active. AID 1508609;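 active means mean percent activation across replicates above the confirmation screen cutoff of 4.91%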
# GPR119 ag: counter-screen for GPR151 activators: effect on human GPR119; shares compounds with GPR151 ag; 0.3% of 6,700 active; activation, % at 11.2 µM; GPR119 PathHunter beta-arrestin cells, luminescence, 90 min; 0 = compound-well median, 100 = enzyme-acceptor control; AID 1508611;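 active means mean percent activation in the counterscreen above 29.09%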;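 further: counterscreen on off-target GPR119 to flag nonselective hits from the GPR151 activator screen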
# * hit, by the source's call; . = no result given; ! = a repeat was not active. An excerpt weighted towards active compounds, which were near 3.5% of everything screened.
SMILES,GPR151 ag,TEAD-YAP block,FBW7 activator,MITF inh,GPR151 confirm,GPR119 ag
Cc1ccccc1CNC(=O)Cn1c(=O)c2cccn2c2ccccc21,-1,-9,0,-8,.,.
FC(F)(F)c1nnc2c3ccccc3c(NC3CC3)nn12,7.3*,1,0,6,0,8
COC(=O)C(CCSC)NC(=O)c1ccccc1F (centres undefined),6.9*,-1,1,11,0,-4
COC(=O)C(NC(=O)c1ccc(Cl)cc1)(Nc1nc(C2CC2)cs1)C(F)(F)F (centres undefined),5.2*,-4,1,14,0,-6
COC(=O)c1cccc(C(=O)Oc2ccc(Br)cc2)n1,1,0,0,-1,.,.
COc1ccccc1NC(=O)N1CCC(c2nc(-c3cccc(C(F)(F)F)c3)no2)CC1,11*,-4,0,5,0,-10
COc1ccc2c(c1)c(-c1csc(N)n1)c(C)n2C,-1,1,0,16,.,.
COCCNC(=O)c1sc2ncn(Cc3ccccc3Cl)c(=O)c2c1C,-1,1,1,24,.,.
COc1cc(/C=C/c2ccc(O)c(OC)c2)ccc1O,0,-54,0,0,.,.
O=C1c2cccc([N+](=O)[O-])c2C(=O)N1c1cc(C(F)(F)F)ccc1Cl,1,11,0,-4,.,.
CC(C)OC(=O)c1nnn(-c2nonc2N)c1CN1CCOCC1,-1,-8,0,5,.,.
O=C(COc1ccc(Cl)cc1)Nc1ccc(Cl)cn1,0,-31,0,14,.,.
CC(=O)c1c(C)[nH]c(C(=O)N2CCN(c3ccccc3)CC2)c1C,13*,5,0,14,-1,-3
CCOCCCNc1c(-c2ccccc2)nc2ccc(Br)cn12,1,-39,0,-3,.,.
COc1cc(/C=C/c2nc(O)c([N+](=O)[O-])c(=O)[nH]2)c(Br)cc1O,2,0,-1,3,.,.
O=S(=O)(c1ccc(C2Nc3ccc(F)cc3C3C=CCC32)cc1)N1CCOCC1 (centres undefined),1,-4,0,4,.,.
O=C(NC1CC1)c1ccc(-c2nc(NCc3nc4ccccc4[nH]3)c3ncn(-c4ccccc4)c3n2)cc1,5.0*,73*,1,-1,0,4
Cc1ccccc1NC(=O)C1CCC(C)(C(=O)O)C1(C)C (centres undefined),5.1*,-4,0,2,-1,-10
Fc1cnc(N/N=C\c2ccc(-c3ccccc3)o2)nc1N1CCOCC1,0,-20,0,7,.,.
O=C(Cc1c(F)cccc1Cl)N1CCC(c2cccnc2)CC1,1,5,0,4,.,.
CCN(CC)C(=O)C1CCCN(c2nc(Nc3ccc(NC(C)=O)cc3)c3ncn(CCN4CCCC4=O)c3n2)C1 (centres undefined),6.4*,-1,0,-5,0,-8
CCOC(=O)N1CCC(NC(=O)c2ccc(N3CC4CC(C3)c3cccc(=O)n3C4)c(NC(=O)c3ccncc3)c2)CC1 (centres undefined),4.9*,-5,0,-2,-1,-12
O=[N+]([O-])c1ccc(NCCO)c(Cl)c1,0,6,0,-2,.,.
C=CCSc1nnc2c(n1)OC(/C=C/c1ccc([N+](=O)[O-])o1)Nc1ccc(Br)cc1-2 (centres undefined),9.1*,27,0,32,2,9
COc1cc(NC(=O)CSc2ccc(C(=O)O)cn2)ccc1-n1cnnn1,8.2*,10,0,8,0,3
SMILES,GPR151 ag,TEAD-YAP block,FBW7 activator,MITF inh,GPR151 confirm,GPR119 ag
COc1ccc(C=C2C(=O)N(C)C(=S)N(C)C2=O)cc1OCc1ccccc1,-1,9,0,16,.,.
O=C(COC(=O)CCS(=O)(=O)c1ccccc1Cl)NC(=O)NCc1ccco1,6.4*,2,0,-2,2,0
CCOC(=O)Cn1nnnc1-c1nonc1N,0,2,0,5,.,.
COC(=O)CN1C(=O)S/C(=C\c2cc(Br)c(OC)c(OC)c2)C1=O,14*,-1,0,9,1,3
CC(C)c1nc2ccccc2c2nn(CC(=O)N3CCN(C(=O)c4ccco4)CC3)c(=O)n12,15*,10,0,-7,0,4
COc1ccc(-c2nc(N3CCC(C)CC3)c3ccccc3n2)cc1OC,1,-1,0,0,.,.
CSc1ncc(CN2CCN(C3CCCC3)C(CCO)C2)cn1 (centres undefined),9.7*,3,0,-1,0,0
COc1ccc(CCN2CCC(NCc3cccc(N(C)C)c3)CC2)cc1,5.5*!,5,0,13,0,-4
